# Test results published in PubChem BioAssay (NCATS).
# Results filed as inconclusive are left out. Where a call stands in place of a potency, no number is given. A number with no mark means an inactive call. Calls of active or inactive are those of the source. Calls come from the whole dose curve; as a rule, active = well fitted curve in the direction sought with a large enough effect; inconclusive = small, poorly fitted or top-dose-only effect, or another doubt; inactive = no such curve, though single readings can be large; an effect the other way counts as inactive or inconclusive.
# Test: qHTS for Inhibitors of Plasmodium falciparum (DD2) proliferation (AID 504314);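 for activity, negative = inhibition: parasite DNA measured by SYBR Green fluorescence after red cell lysis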
# Details: P. falciparum Dd2 in erythrocytes, SYBR Green growth, 72 h; series mostly up to 6.11 µM
# Outline: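 Erythrocytes infected with P. falciparum (0.3% parasitemia, 2.5% hematocrit final) were incubated with compounds for 72 h at 37C, 5% CO2. Parasite DNA was detected by SYBR Green I fluorescence after saponin/Triton lysis, normalized to artemisinin (0.29 uM) and DMSO controls.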
# Potency is the fitted concentration of half-maximal effect.
SMILES,Potency,"activity, negative = inhibition"
CCCNC(=O)OC[C@H]1O[C@H](CCON=C2C[C@@H](O)[C@@H](O)[C@@H]3[C@H]4C(=O)N(CC)C(=O)[C@@H]4CC[C@H]23)C=C[C@H]1Oc1ccc(OC)cc1,inactive,
COC(=O)C1=C(C(=O)OC)[C@@H]2N(C)c3ccccc3[C@@]23C[C@@H](CO)N(C(=O)c2ccc(Br)cc2)C3=N1,inactive,
COc1ccc(-c2ccc3c(n2)CCCN3CC(O)CN2CCCc3nc(C)c(C)cc32)cc1 (stereo not drawn),inactive,
CCCNC(=O)CC1OC(C2CCCCC2)Cc2ccccc21 (stereo not drawn),inactive,
CCN1C(=O)N[C@@H](c2cccc(C(F)(F)F)c2)[C@H](C(C)=O)[C@H]1C,inactive,
CCOC(=O)CN1C(=O)[C@]2(O[C@H](C)CC3=CCCC32)c2c(Br)cccc21 (stereo partly drawn),inactive,
COCC=CC1=CC2=CC(=O)C(C)(OC(=O)c3cnc4ccccc4n3)C(=O)C2=CN1C1CC1 (stereo not drawn),inactive,
COCCN1C(=O)NC(c2ccc(Br)cc2)C(C(=O)OC)=C1C (stereo not drawn),inactive,
COC(=O)C1=C(C(=O)OC)[C@@H]2N(C)c3ccccc3[C@@]23CCC(=O)N(CC(C)C)C3=N1,inactive,
COc1cc2c(cc1OC)[C@@H]1O[C@](c3ccsc3)(C2)Oc2cc(-c3ccccc3)oc(=O)c21,inactive,
C=CCN1C(=O)[C@]2(OCCC=C[C@@H]2C)c2cc(OC)ccc21,inactive,
CC#CCN1C(=O)NC(c2ccccc2)C(C(=O)OCC)=C1c1ccccc1 (stereo not drawn),inactive,
CCN1C(=O)N(C)C(c2ccccc2)C(C(=O)OC)=C1C (stereo not drawn),inactive,
CC(=O)OC[C@H]1O[C@H](c2ccc(C(C)=O)cc2)C=C[C@H]1OC(C)=O,inactive,
COC(=O)[C@@H]1CC[C@H](C)[C@@H](c2ccc(C)cc2)N1C(=O)c1ccc(C=NOC[C@@H](O)[C@H]2O[C@@H]3OC(C)(C)O[C@H]3[C@@H]2O)cc1,inactive,
CCCCCCCC1=CC2=CC(=O)C(C)(O)C(=O)C2=CN1CCCC (stereo not drawn),inactive,
COc1cc(O)c(C(=O)C=Cc2ccccc2)c(O)c1,inactive,
C=CCOC(=O)C(C(C)=O)[C@@H](NC(=O)OC)c1cccs1 (stereo partly drawn),inactive,
CCCCCCN1C(=O)CC[C@@]23C1=NC(C(=O)OC)=C(C(=O)OC)[C@@H]2N(Cc1ccccc1)c1ccccc13,inactive,
CC(C)=CCCC(C)=CCON=C1C[C@@H](O)[C@@H](O)[C@@H]2[C@H]3C(=O)N(c4ccc(F)cc4F)C(=O)[C@@H]3CC[C@H]12,inactive,

SMILES,Potency,"activity, negative = inhibition"
C=C(C(=O)OCC)C(=O)c1ccccc1,inactive,
CCN1C(=NCc2ccc(OC)cc2)N[C@@H](CCc2ccccc2)[C@H](C(=O)NCc2ccc(OC)cc2)[C@H]1C,inactive,
O=C(NC(CC1=CCCCC1)c1ccccc1)C(F)(F)F (stereo not drawn),inactive,
CCN(CC)CCCN=C1NC(c2ccccc2)C(C(=O)OC)=C(C)N1CC (stereo not drawn),inactive,
C=CC1=C2C=C(C3CC3)N(C3CCCCC3)C=C2C(=O)C(C)(OC(=O)c2ccco2)C1=O (stereo not drawn),,1.92% [at 1.12 µM]
CC(=O)OC[C@H]1O[C@@H](ON=C2C[C@@H](O)[C@@H](O)[C@@H]3[C@H]4C(=O)N(C5CCCCC5)C(=O)[C@@H]4CC[C@@H]23)[C@H](OC(C)=O)[C@@H](OC(C)=O)[C@H]1OC(C)=O,inactive,
C=CC[C@@H]1C=C[C@H](ON=C(C)CCN2CCCCc3nc(C)c(C)cc32)[C@H](CO)O1,inactive,
COC(=O)[C@H](COC(C)(C)C)NC(=O)O[C@@H]1C(=O)c2ccc(OC)cc2O[C@H]1c1cccc(C(F)(F)F)c1,inactive,
CC(C)(C)OC(=O)NCCCC1=CC2=CC(=O)C(C)(O)C(=O)C2=CO1 (stereo not drawn),inactive,
CC(C)=NOCc1ccc(-c2cn([C@@H]3COC[C@@H]3O)nn2)cc1,inactive,
COc1ccc2c(c1)O[C@@H](c1ccc3c(c1)OCO3)[C@H](O)C2=O,inactive,
CCC12C=C(C=Cc3ccccc3)C(CC)(C1)C(c1ccccc1)CC2=O (stereo not drawn),inactive,
CCN1C(=NCCc2ccccn2)NC(c2cccc(C(F)(F)F)c2)C(C(=O)OC)=C1C (stereo not drawn),533 nM (active),
COC(=O)N1[C@H]2CC[C@@]3(C)CC(=O)C[C@]1(C)C3c1ccccc12,inactive,
COC(=O)CC=C1c2ccc3c(c2[C@@H](OC)[C@@H]1C)OCO3,inactive,
C[C@H]1COC(=O)[C@H](Cc2ccccc2)NC(=O)[C@@H](C)COC(=O)[C@H](Cc2ccccc2)NC1=O,inactive,
COC(=O)[C@H](COC(C)(C)C)NC(=O)O[C@@H]1C(=O)c2ccc(OC)cc2O[C@H]1c1ccc2c(c1)OCO2,inactive,
COC(=O)N[C@@H](c1ccco1)C(C(C)=O)C(=O)OC (stereo partly drawn),inactive,
C=CCNC(=O)[C@H]1C=C(OC)C(=O)C[C@H]2c3ccccc3C[C@]12C,inactive,

# Test: qHTS for Inhibitors of Plasmodium falciparum (GB4) proliferation (AID 504315); note: nearly all actives have a fitted effect of over 50% in size
# Details: P. falciparum GB4 in erythrocytes, SYBR Green DNA, 72 h; series mostly up to 6.7 µM
# Outline: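 Erythrocytes infected with P. falciparum line (0.3% parasitemia, 2.5% hematocrit final) incubated with compounds 72 h at 37 °C, 5% CO2; SYBR Green lysis buffer added, fluorescence read next day. Normalized to 0.29 uM artemisinin and DMSO.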
row,SMILES,Potency
1,CCCNC(=O)OC[C@H]1O[C@H](CCON=C2C[C@@H](O)[C@@H](O)[C@@H]3[C@H]4C(=O)N(CC)C(=O)[C@@H]4CC[C@H]23)C=C[C@H]1Oc1ccc(OC)cc1,inactive
2,COC(=O)C1=C(C(=O)OC)[C@@H]2N(C)c3ccccc3[C@@]23C[C@@H](CO)N(C(=O)c2ccc(Br)cc2)C3=N1,inactive
3,COc1ccc(-c2ccc3c(n2)CCCN3CC(O)CN2CCCc3nc(C)c(C)cc32)cc1 (stereo not drawn),inactive
4,CCCNC(=O)CC1OC(C2CCCCC2)Cc2ccccc21 (stereo not drawn),inactive
5,CCN1C(=O)N[C@@H](c2cccc(C(F)(F)F)c2)[C@H](C(C)=O)[C@H]1C,inactive
6,CCOC(=O)CN1C(=O)[C@]2(O[C@H](C)CC3=CCCC32)c2c(Br)cccc21 (stereo partly drawn),inactive
7,COCC=CC1=CC2=CC(=O)C(C)(OC(=O)c3cnc4ccccc4n3)C(=O)C2=CN1C1CC1 (stereo not drawn),inactive
8,COCCN1C(=O)NC(c2ccc(Br)cc2)C(C(=O)OC)=C1C (stereo not drawn),inactive
9,COC(=O)C1=C(C(=O)OC)[C@@H]2N(C)c3ccccc3[C@@]23CCC(=O)N(CC(C)C)C3=N1,inactive
10,COc1cc2c(cc1OC)[C@@H]1O[C@](c3ccsc3)(C2)Oc2cc(-c3ccccc3)oc(=O)c21,inactive
11,C=CCN1C(=O)[C@]2(OCCC=C[C@@H]2C)c2cc(OC)ccc21,inactive
12,CC#CCN1C(=O)NC(c2ccccc2)C(C(=O)OCC)=C1c1ccccc1 (stereo not drawn),inactive
13,CCN1C(=O)N(C)C(c2ccccc2)C(C(=O)OC)=C1C (stereo not drawn),inactive
14,CC(=O)OC[C@H]1O[C@H](c2ccc(C(C)=O)cc2)C=C[C@H]1OC(C)=O,inactive
15,COC(=O)[C@@H]1CC[C@H](C)[C@@H](c2ccc(C)cc2)N1C(=O)c1ccc(C=NOC[C@@H](O)[C@H]2O[C@@H]3OC(C)(C)O[C@H]3[C@@H]2O)cc1,inactive
16,CCCCCCCC1=CC2=CC(=O)C(C)(O)C(=O)C2=CN1CCCC (stereo not drawn),inactive
17,COc1cc(O)c(C(=O)C=Cc2ccccc2)c(O)c1,inactive
18,C=CCOC(=O)C(C(C)=O)[C@@H](NC(=O)OC)c1cccs1 (stereo partly drawn),inactive
19,CCCCCCN1C(=O)CC[C@@]23C1=NC(C(=O)OC)=C(C(=O)OC)[C@@H]2N(Cc1ccccc1)c1ccccc13,inactive
20,CC(C)=CCCC(C)=CCON=C1C[C@@H](O)[C@@H](O)[C@@H]2[C@H]3C(=O)N(c4ccc(F)cc4F)C(=O)[C@@H]3CC[C@H]12,inactive

row,SMILES,Potency
1,C=C(C(=O)OCC)C(=O)c1ccccc1,inactive
2,CCN1C(=NCc2ccc(OC)cc2)N[C@@H](CCc2ccccc2)[C@H](C(=O)NCc2ccc(OC)cc2)[C@H]1C,inactive
3,O=C(NC(CC1=CCCCC1)c1ccccc1)C(F)(F)F (stereo not drawn),inactive
4,CCN(CC)CCCN=C1NC(c2ccccc2)C(C(=O)OC)=C(C)N1CC (stereo not drawn),inactive
5,C=CC1=C2C=C(C3CC3)N(C3CCCCC3)C=C2C(=O)C(C)(OC(=O)c2ccco2)C1=O (stereo not drawn),inactive
6,CC(=O)OC[C@H]1O[C@@H](ON=C2C[C@@H](O)[C@@H](O)[C@@H]3[C@H]4C(=O)N(C5CCCCC5)C(=O)[C@@H]4CC[C@@H]23)[C@H](OC(C)=O)[C@@H](OC(C)=O)[C@H]1OC(C)=O,inactive
7,C=CC[C@@H]1C=C[C@H](ON=C(C)CCN2CCCCc3nc(C)c(C)cc32)[C@H](CO)O1,inactive
8,COC(=O)[C@H](COC(C)(C)C)NC(=O)O[C@@H]1C(=O)c2ccc(OC)cc2O[C@H]1c1cccc(C(F)(F)F)c1,inactive
9,CC(C)(C)OC(=O)NCCCC1=CC2=CC(=O)C(C)(O)C(=O)C2=CO1 (stereo not drawn),inactive
10,CC(C)=NOCc1ccc(-c2cn([C@@H]3COC[C@@H]3O)nn2)cc1,inactive
11,COc1ccc2c(c1)O[C@@H](c1ccc3c(c1)OCO3)[C@H](O)C2=O,inactive
12,CCC12C=C(C=Cc3ccccc3)C(CC)(C1)C(c1ccccc1)CC2=O (stereo not drawn),inactive
13,CCN1C(=NCCc2ccccn2)NC(c2cccc(C(F)(F)F)c2)C(C(=O)OC)=C1C (stereo not drawn),301 nM (active)
14,COC(=O)N1[C@H]2CC[C@@]3(C)CC(=O)C[C@]1(C)C3c1ccccc12,inactive
15,COC(=O)CC=C1c2ccc3c(c2[C@@H](OC)[C@@H]1C)OCO3,inactive
16,C[C@H]1COC(=O)[C@H](Cc2ccccc2)NC(=O)[C@@H](C)COC(=O)[C@H](Cc2ccccc2)NC1=O,inactive
17,COC(=O)[C@H](COC(C)(C)C)NC(=O)O[C@@H]1C(=O)c2ccc(OC)cc2O[C@H]1c1ccc2c(c1)OCO2,inactive
18,COC(=O)N[C@@H](c1ccco1)C(C(C)=O)C(=O)OC (stereo partly drawn),inactive
19,C=CCNC(=O)[C@H]1C=C(OC)C(=O)C[C@H]2c3ccccc3C[C@]12C,inactive
